Test results as given in PubChem BioAssay AID651719 (The Scripps Research Institute Molecular Screening Center, 2012).
The whole screen tested about 360,000 compounds, of which about 1,600 (0.44%) were called active. What follows is part of a selection rich in actives, with near analogues and random picks from the rest. Values without a mark were called inactive.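 Rule for the calls: active = inhibition above the screen-wide average plus 3 SD (cut at about 13% in these data); inactive = the rest.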

Target: Galanin receptor type 3 (Homo sapiens) (UniProt O60755)
Sequence (O60755 1-299 limits assumed): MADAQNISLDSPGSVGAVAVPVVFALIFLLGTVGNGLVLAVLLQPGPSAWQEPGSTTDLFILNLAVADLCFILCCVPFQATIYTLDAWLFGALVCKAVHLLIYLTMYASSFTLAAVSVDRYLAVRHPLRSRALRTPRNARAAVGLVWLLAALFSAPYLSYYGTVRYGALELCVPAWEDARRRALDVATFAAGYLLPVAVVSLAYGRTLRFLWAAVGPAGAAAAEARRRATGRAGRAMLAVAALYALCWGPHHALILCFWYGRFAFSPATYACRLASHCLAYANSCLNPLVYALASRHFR
Assay: blockers of human galanin receptor 3 – cell-based, fluorescence readout, primary screen (AID 651719);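 note: forskolin and galanin both at EC90 stimulate the cells; cAMP rise reported by CNG channel membrane potential dye signal; 0% = forskolin plus galanin with DMSO and 100% = forskolin alone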
Conditions: HEK293 GalR3-CNG cAMP membrane potential fluorescence; at 3 µM; active compounds read high; galR3 body fused to GalR1 C-terminus

Q: How did the inhibition turn out when `COC(=O)N1Cc2ccnnc2CC1c1ccccc1Br` (stereo not given) was run?
A: 1.18%

Q: Which inhibition does the source give for `COc1cccc(CNC(=O)[C@H]2CCCN2C(=O)[C@H]2CCCN2C(=O)c2cc(F)cc(F)c2)c1` here?
A: -4.4%

Q: With `CC(=O)c1ccc(NC(=O)C(C)N(C)CC(=O)Nc2ccccc2Cl)cc1` (stereo not given) as the compound, how does the inhibition read?
A: -3.44%

Q: `O=C(Nc1ccccc1C(=O)N1CCOCC1)c1ccc(CSc2ccccc2)cc1` was tested. Which inhibition did it give?
A: -0.11%

Q: For `CCCCNC(=O)c1ccccc1NC(=O)c1ccccc1N(C)S(C)(=O)=O`, which inhibition is on record?
A: -3.23%

Q: For `c1ccc(CNc2ncnc3[nH]ncc23)cc1`, which inhibition is on record?
A: -4.19%

Q: With `CCOC(=O)c1cc2n(c1C)-c1ccccc1C2=O` as the compound, how does the inhibition read?
A: 15.1% (active)

Q: With `N#Cc1c(N)nc2c3c(sc(=N)c2c1N)NC(=O)CC3c1ccccc1Cl` (stereo not given) as the compound, how does the inhibition read?
A: 62.4% (active)

Q: Which inhibition does the source give for `CSc1ccc(-c2c(C#N)c(N)nc3c2c(C)nn3-c2ccccc2)cc1` here?
A: -3%

Q: How did the inhibition turn out when `COC(=O)[C@H](CC(C)C)NS(=O)(=O)c1c(F)cccc1F` was run?
A: -4.91%

Q: With `O=C(CSc1nnc(-c2ccco2)n1CC1CCCO1)c1ccccc1` (stereo not given) as the compound, how does the inhibition read?
A: -2.73%

Q: With `CCCOc1ccc(Cn2c(O)cc(=O)[nH]c2=O)cc1` as the compound, how does the inhibition read?
A: 4.51%

Q: How did the inhibition turn out when `CCCNC(=O)C1(C)CCN1C(=O)Cc1ccc(-c2ccccc2)cc1` (stereo not given) was run?
A: -4.21%

Q: For `CCCOc1ccc(Cc2c(O)nc(SC)[nH]c2=O)cc1C`, which inhibition is on record?
A: -4.3%

Q: Which inhibition does the source give for `O=C(CC(O)(C(F)(F)F)C(F)(F)F)Nc1ccc(Cl)c(Cl)c1` here?
A: 58.6% (active)

Q: How did the inhibition turn out when `Clc1c(OCCCn2ccnc2)ccc2ccccc12` was run?
A: -12.1%

Q: With `CCOC(=O)CNC(=O)N(C)[C@H]1C[C@H]2c3[nH]c4c(-c5ccc6c(c5)OCO6)cccc4c3CCN2C(=O)[C@H]1[C@H](C)O` as the compound, how does the inhibition read?
A: -5.71%

Q: With `C=CCN=C1NC(c2cccc(C(F)(F)F)c2)C(C(=O)OC)=C(C)N1C` (stereo not given) as the compound, how does the inhibition read?
A: -7.24%

Q: How did the inhibition turn out when `Cc1ccc(C)c(CN2CCC(CNC(=O)C3CCCN(c4ncnc5c4nc4n5CCCCC4)C3)CC2)c1` (stereo not given) was run?
A: -1.9%

Q: Which inhibition does the source give for `COc1cc(Cl)c(C)cc1NC(=O)[C@@H]1CCCN1C(=O)c1cccs1` here?
A: 14% (active)

Q: Which inhibition does the source give for `CC[C@H](C)[C@H]1CNC(=O)C(=O)N1CC1CCN(CCc2ccc(OC)c(OC)c2)CC1` here?
A: 1.44%

Q: Which inhibition does the source give for `COc1ccc(-c2cc(C(=O)N(C)Cc3ccc(OC)c(OC)c3OC)c3ccccc3n2)cc1OC` here?
A: 2.03%

Q: For `COc1cccc(C(=O)OCC(=O)c2[nH]c(C)c(C(C)=O)c2C)c1`, which inhibition is on record?
A: -7.96%

Q: How did the inhibition turn out when `OC[C@@H]1CN(Cc2ccc(F)cc2)C[C@H](n2cnc3c(NC4CCCC4)ncnc32)O1` was run?
A: -2.96%

Q: With `CCCCOCC1CN(CCCC)S(=O)(=O)c2c(Oc3ccc(F)cc3)cccc2O1` (stereo not given) as the compound, how does the inhibition read?
A: 2.7%

Q: Which inhibition does the source give for `CC(C)[C@@H](C)/C=C/[C@@H](C)[C@H]1CC[C@@H]2[C@]1(C)CCC1[C@]23C=C[C@]2(C[C@@H](O)CC[C@]12C)N(c1ccc([N+](=O)[O-])cn1)O3` (stereo not given in full) here?
A: 2.02%

Q: How did the inhibition turn out when `C#Cc1ccc(NC(=O)C2(C)CCN2C(=O)Cc2ccc(-c3ccccc3)cc2)cc1` (stereo not given) was run?
A: 44.5% (active)

Q: For `O=C(CC1C(=O)NCCN1CC(c1ccccc1)c1ccccc1)NCC1CCOCC1` (stereo not given), which inhibition is on record?
A: -1.82%

Q: `C[C@@H](CN1C2=NC[C@@H](Cc3ccccc3)N2C[C@H]1Cc1ccc(O)cc1)NC(=O)CCC1CCCCC1` was tested. Which inhibition did it give?
A: -7.8%

Q: How did the inhibition turn out when `COC(=O)[C@]12C[C@H](CC(=O)NCc3cccc(C(F)(F)F)c3)C(=O)N(Cc3ccc4c(c3)OCO4)C1=C[C@H](COCc1ccccc1)O[C@@H]2C` was run?
A: -4.92%

Q: With `CCn1c(-c2cc(OC)ccc2OC)csc1=Nc1c(C)n(C)n(-c2ccccc2)c1=O` as the compound, how does the inhibition read?
A: 12.9% (active)

Q: With `COc1ccc(NS(=O)(=O)c2cc(NC(=O)c3ccc(S(=O)(=O)N(C)C)cc3)ccc2N2CCOCC2)cc1` as the compound, how does the inhibition read?
A: -5.13%

Q: For `CCCn1nc(C(=O)NNC(=O)CCOc2ccccc2OCC)c2ccccc2c1=O`, which inhibition is on record?
A: -2.63%

Q: For `CC(C)[C@H]1COCCS(=O)(=O)N1Cc1ccccc1-c1cccc2c1sc1ccccc12`, which inhibition is on record?
A: -3.29%

Q: `CC(=O)OC(C)C[N+](C)(C)C` (stereo not given) was tested. Which inhibition did it give?
A: 32.6% (active)

Q: `CCN(CC(=O)Nc1cc(Cl)ccc1C)C(=O)CSCc1ccccc1` was tested. Which inhibition did it give?
A: -6.08%

Q: With `Cc1ccc2nc(-c3ccc(CN4CCC(n5cc(-c6ccccc6)[nH]c5=O)CC4)cc3)c(-c3ccccc3)nc2c1` as the compound, how does the inhibition read?
A: -5.31%

Q: With `COc1ccccc1C(=O)N1O[C@]23C=C[C@]14C[C@@H](O)CC[C@]4(C)C2CC[C@]1(C)[C@@H]([C@H](C)/C=C/[C@H](C)C(C)C)CC[C@H]13` (stereo not given in full) as the compound, how does the inhibition read?
A: -7.73%

Q: `Cn1cnc([N+](=O)[O-])c1Sc1ccccc1` was tested. Which inhibition did it give?
A: -2.26%

Q: Which inhibition does the source give for `CCCc1nc2c([nH]1)C(c1cccnc1)C(C#N)=C(N)O2` (stereo not given) here?
A: -0.27%

Q: Which inhibition does the source give for `CC(C)CNc1cccc2c1S(=O)(=O)N[C@H](CC(C)C)CO2` here?
A: -4.83%

Q: For `COc1ccc(C(C)(O)c2nc(-c3ccc(C)c(C)c3)cs2)cc1` (stereo not given), which inhibition is on record?
A: -5.12%

Q: Which inhibition does the source give for `C=CCN1C(=O)N(Cc2ccccc2)c2ccccc2S1(=O)=O` here?
A: -6.64%

Q: With `CCOc1cc(C(=O)N2CCc3cc(OC)c(OC)cc3C2)ccc1OC(F)F` as the compound, how does the inhibition read?
A: 31.5% (active)

Q: For `COc1cccc(NC(=O)N(C)C[C@@H]2OCc3cn(nn3)CCCC(=O)N([C@@H](C)CO)C[C@H]2C)c1`, which inhibition is on record?
A: -0.11%

Q: With `COC(=O)[C@]12C[C@H](CC(=O)NCCc3ccccc3OC)C(=O)N(Cc3ccccc3)C1=C[C@H](C(C)C)O[C@@H]2C1CC1` as the compound, how does the inhibition read?
A: -6.79%

Q: How did the inhibition turn out when `Cc1c(C=O)c2ccccc2n1CC(=O)O` was run?
A: 12.7% (active)

Q: How did the inhibition turn out when `O=C(Nc1ccc(CN2CCOCC2)cc1)c1cc(Cl)ccc1Cl` was run?
A: -7.17%

Q: With `Brc1ccc(OCCn2ccnc2)cc1` as the compound, how does the inhibition read?
A: 0.74%

Q: With `Cn1nccc1C(=O)NC1CCCc2c1cnn2-c1ccccc1F` (stereo not given) as the compound, how does the inhibition read?
A: 103% (active)

Q: How did the inhibition turn out when `Nc1[nH]c(C(=O)c2ccccc2)c(-c2ccc(Cl)cc2Cl)c1C(=O)c1ccccc1` was run?
A: -7.95%

Q: `O=C(NCc1ccncc1)C(=O)NCc1ccco1` was tested. Which inhibition did it give?
A: -2.62%

Q: With `CCOc1ccc(C(C)=O)cc1COC(=O)CNC(=O)c1cccs1` as the compound, how does the inhibition read?
A: -0.09%

Q: For `COc1ccc(-c2ccc3c(n2)CCCN3S(=O)(=O)c2ccc(C)cc2)cc1`, which inhibition is on record?
A: -6.68%

Q: Which inhibition does the source give for `CC(C)CNc1cccc2c1S(=O)(=O)N[C@H](C)CO2` here?
A: -4.46%

Q: `COc1ccc(OC)c(NC(=O)CSc2nc(-c3ccccc3)cc(=O)[nH]2)c1` was tested. Which inhibition did it give?
A: -1.18%

Q: Which inhibition does the source give for `CCCn1nc(C(=O)NNC(=O)CSCC(=O)Nc2cc(C)on2)c2ccccc2c1=O` here?
A: 21.7% (active)

Q: For `O=C(Nc1ccccc1Cl)/C(Cl)=C(\Cl)S(=O)c1ccccc1` (stereo not given), which inhibition is on record?
A: 16.2% (active)

Q: How did the inhibition turn out when `O=C(O)Cn1cnc2c(NCc3ccccc3)ncnc21` was run?
A: -5.71%

Q: `CCCCCCCCN1C(=O)[C@@H](CC(=O)NCc2ccccc2)C[C@@]2(C(=O)OC)C1=C[C@H](C(C)(C)C)O[C@@H]2C` was tested. Which inhibition did it give?
A: -6.16%

Q: With `Cc1occc(=O)c1OCc1ccc(F)cc1` as the compound, how does the inhibition read?
A: 5.85%

Q: How did the inhibition turn out when `Cc1noc(C)c1NC(=O)Nc1ccc2c(c1)C(=O)N([C@H](C)CO)C[C@H](C)[C@H](CN(C)Cc1ccncc1)OCCCC[C@@H](C)O2` was run?
A: -3.2%

Q: How did the inhibition turn out when `COc1cc(NC(=O)CSc2ccc(-c3cccnc3)nn2)cc(OC)c1` was run?
A: -2.54%

Q: `Cc1cc(NCCc2c[nH]c3ccccc23)ccc1Oc1cccnc1` was tested. Which inhibition did it give?
A: -8.42%

Q: `CC(=O)c1ccc(S(=O)(=O)NCC2CCN(C(=O)C(=O)c3cccs3)CC2)cc1` was tested. Which inhibition did it give?
A: -4.03%

Q: How did the inhibition turn out when `CC1CN(c2nc(Nc3ccccc3)nc(N)c2[N+](=O)[O-])CC(C)O1` (stereo not given) was run?
A: -0.56%

Q: With `CCOC(=O)CN1C(=O)C(=O)c2cc(C)ccc21` as the compound, how does the inhibition read?
A: -3.3%

Q: How did the inhibition turn out when `NC(=O)c1ccc(NC(=O)COC(=O)C(Cc2ccccc2)NC(=O)c2ccccc2)cc1` (stereo not given) was run?
A: 15.4% (active)

Q: Which inhibition does the source give for `CN(CC(=O)Nc1ccc(OC(F)(F)F)cc1)C(=O)C1CCC1` here?
A: -3.79%

Q: For `CCCCNc1cccc2c1S(=O)(=O)N[C@@H](C)CO2`, which inhibition is on record?
A: 0.83%
